Source: PubChem (National Center for Advancing Translational Sciences (NCATS))
This excerpt belongs to a sample that is enriched for hits.
TDP1 cell CPT: DT40-hTDP1 cell growth loss with CPT. chicken DT40 Tdp1-/-;hTDP1 cells + 20 nM CPT, ATP luminescence, 48 h. Potency, µM (top dose mostly 46.2 µM), for inactives: at the highest dose activity change, negative = growth inhibition, hits mostly inhibitors. 420,000 tested, 12% active. AID 686979; further: potency means the concentration at half of the fitted maximal effect; nearly all actives have a fitted effect of over 55% in size
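Cell growth measured by CellTiter-Glo luminescence after a minimum 48 h, 37 C compound exposure with 20 nM CPT in Tdp1-knockout DT40 cells stably expressing hTDP1, seeded 400/well; qHTS titration format.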
12-LOX inh: inhibitors of human 12S-lipoxygenase ALOX12. AID 1671190. P18054. Potency, µM (doses to about 108 µM), for inactives: top-dose activity change, negative = inhibition, actives largely listed as inhibitors. 580,000 tested, 1.1% active. purified 12hLO, xylenol orange hydroperoxide absorbance; further: potency means the concentration at half of the fitted maximal effect
Target sequence (P18054 whole entry, looked up): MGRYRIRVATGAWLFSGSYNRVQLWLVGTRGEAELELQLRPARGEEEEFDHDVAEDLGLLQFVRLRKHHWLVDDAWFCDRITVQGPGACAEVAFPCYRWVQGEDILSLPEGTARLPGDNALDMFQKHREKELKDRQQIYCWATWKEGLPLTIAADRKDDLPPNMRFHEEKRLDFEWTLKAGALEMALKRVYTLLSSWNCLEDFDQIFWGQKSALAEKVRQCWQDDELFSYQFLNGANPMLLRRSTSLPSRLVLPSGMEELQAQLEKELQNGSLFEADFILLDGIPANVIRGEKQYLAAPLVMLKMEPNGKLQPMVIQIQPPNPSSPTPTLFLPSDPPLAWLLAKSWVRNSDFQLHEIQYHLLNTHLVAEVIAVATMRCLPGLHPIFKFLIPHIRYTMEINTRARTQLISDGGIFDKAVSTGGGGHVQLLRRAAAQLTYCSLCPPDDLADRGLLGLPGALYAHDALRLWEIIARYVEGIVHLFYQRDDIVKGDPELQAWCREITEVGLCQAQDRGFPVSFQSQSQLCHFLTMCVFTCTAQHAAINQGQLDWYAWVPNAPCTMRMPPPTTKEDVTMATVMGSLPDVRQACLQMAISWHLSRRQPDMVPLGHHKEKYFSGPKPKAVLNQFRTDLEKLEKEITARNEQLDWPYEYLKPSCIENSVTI
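Purified human 12hLO (150 nM final) in 25 mM Hepes, 0.01% Triton X-100, pH 7.0 was preincubated 15 min at room temperature with compound. Then 40 uM arachidonic acid was added, 30 min. Hydroperoxide was read by Fe-XO absorbance ratio 573/405 nm.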
IL-1B inflam inh: blocks inflammasome-driven IL-1 beta release | THP-1 LPS/ATP IL-1B secretion, AlphaLISA, 16 h; active compounds read low | activity change, % at 57.5 µM | 360,000 tested, 4.7% active; in the data active means activity change below about -50%; inconclusive means mostly about -30% to -49%
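THP-1 cells pretreated 1 hr with compounds (up to 57.5 uM final), then stimulated with LPS (250 ng/mL final) plus ATP (1.25 mM final); secreted IL-1B measured by AlphaLISA after 16 hr, decreased signal indicating inhibition.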
DT40 TDP1 no CPT: qHTS for Inhibitors of human tyrosyl-DNA phosphodiesterase 1 (TDP1): qHTS in cells in absence of CPT; Potency, µM (highest dose often 46.2 µM), inactives show top-dose activity change, negative = growth inhibition, most hits filed as inhibitors; 420,000 tested, 15% active; AID 686978, 2013; DT40 Tdp1-/- hTDP1 cells, no CPT, ATP luminescence, 48 h; further: potency means the concentration at half of the fitted maximal effect; nearly all actives have a fitted effect of over 55% in size
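DT40 Tdp1-/-;hTDP1 cells, no CPT (DMSO vehicle only), 400 cells/well; compounds pin-transferred; ≥48 hr, 37 °C; CellTiter-Glo 30 min RT dark, luminescence read.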
HT1080 IDH1KD tx: toxicity to HT-1080 IDH1 knockdown cells (counter line); HT-1080 IDH1 knockdown viability, ATP luminescence, 48 h; Potency, µM (doses to about 46.1 µM), inactives show top-dose activity, negative = toxicity, hits mostly cytotoxic; 360,000 tested, 2% active;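 further: potency means the concentration at half of the fitted maximal effect; 0% = DMSO wells and -100% = cell-free medium wells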
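Knockdown cells (IDH1KD HT-1080) received compounds 2 h after plating at 750 cells/well and were kept 48 h at 37 °C in 5% FBS RPMI. A CellTiter-Glo luminescence read gave % activity for curve fitting.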
HT1080NT lethal: kills 2HG-producing HT-1080-NT fibrosarcoma cells; Potency, µM (doses to about 46.1 µM), for inactives: at the top dose activity, negative = less viability, actives largely listed as cytotoxic; HT-1080-NT fibrosarcoma viability, CellTiter-Glo ATP luminescence, 48 h; 360,000 tested, 1.6% active;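 further: NT is the 2HG producing partner of a matched IDH1 knockdown line; potency means the concentration at half of the fitted maximal effect; 0% = DMSO-treated cells and -100% = media-only wells without cells; nearly all actives have a fitted effect of over 55% in size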
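Luminescent CellTiter-Glo readout after 48 hours of compound exposure at 37 degrees C defined viability of HT-1080-NT cells. Activity was normalized to DMSO wells and cell-free media wells; concentration-response curves were fitted and assigned curve classes.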
Active calls of the source: *; u = inconclusive; x = no result shown; [ ] = remark or other dose. Unless noted, the call rests on the fitted dose curve; in most records, active means well fitted curve in the direction sought with a large enough effect; inconclusive means small, poorly fitted or top-dose-only effect, or another doubt; inactive means no such curve, though single readings can be large; an effect the other way counts as inactive or inconclusive. Unless noted, on the % scale 0 is the no-effect control and ±100 the full control effect.

SMILES	TDP1 cell CPT	12-LOX inh	IL-1B inflam inh	DT40 TDP1 no CPT	HT1080 IDH1KD tx	HT1080NT lethal
CC(Sc1nnc(-c2ccccc2)c(-c2ccccc2)n1)C(=O)N1CCc2ccccc21 (stereo not given)	u	-17%	-7	16µM*	-17%	-11%
C[C@H](CO)N1C[C@H](C)[C@@H](CN(C)Cc2ccccc2)Oc2ccc(NC(=O)CCCCCC(=O)Nc3ccccc3N)cc2C1=O	u	5%	38	u	-2%	-9%
Cc1nn(CCC(=O)NNC(=S)NCC(C)C)c(C)c1Br	7.3µM*	5%	12	6.5µM*	1.3µM*	1.1µM*
Cc1ncc(-c2ccc(S(=O)(=O)N3CCN(c4ccc(F)cc4)CC3)cc2)o1	x	38%	x	x	x	x
COc1ccc(C(=O)NCCn2c(C)cnc2C2CC2)cn1	x	-4%	x	x	x	x
Cc1nc2ccccc2c(=O)n1-c1cccc(NC(=O)c2cccs2)c1	u	5%	-51*	u	-2%	-5%
COc1ccc(Nc2nccc3c(=O)cc(N4CCOCC4)oc23)cn1	x	25µM*	x	x	x	x
COC(=O)[C@@]12C[C@@H](CC(=O)NCCc3ccccc3OC)C(=O)N(CCc3ccc(OC)c(OC)c3)C1=CCC(C)(C)C2	23µM*	-21%	-4	u	u	u
CC(C)c1nn2c(=O)cc(COC(=O)c3ccccc3NC(=O)c3cccs3)nc2s1	7.3µM*	-17%	x	7.3µM*	x	x
COc1ccc(/C=N/NC(=O)c2ccc3c(c2)OCO3)cc1	-8%	-6%	-24	-12%	-1%	-21%
Cc1cccc2c1nc1n2[C@@H](CNCc2ccccc2)COC1	x	-1%[176 µM]	x	x	x	x
NNc1nnc(-c2ccccc2)c(-c2ccccc2)n1	13µM*	-10%	8	16µM*	u	u
O=C(NC1CCN(Cc2ccccc2)CC1)c1ccc(I)cc1	-22%	u	x	-12%	x	x
C=C(C)C1CC=C(C)/C(=N/NC(=S)Nc2ccccc2)C1 (stereo not given)	12µM*	u	13	6.5µM*	9%	13%
Cc1cc(Br)cn2c(Cc3ccccc3)c(-c3cccc(Br)c3)nc12	u	u	7	u	-3%	1%
Cc1cc(N2CCN(C(=O)c3ccco3)CC2)n2ncc(-c3ccccc3)c2n1	23µM*	u	-10	16µM*	-29%	-25%
CC1(C(=O)Nc2ccc3nc[nH]c3c2)CCN1C(=O)c1ccccc1CCc1ccccc1 (stereo not given)	u	-4%	-16	u	-24%	-3%
Cc1onc(-c2ccccc2)c1C(=O)Nc1nncs1	1%	-8%	-1	-7%	12%	14%
O=C(Nc1ccc(S(=O)(=O)NCc2ccccc2)cc1)c1ccc(Br)o1	21µM*	-8%	24	21µM*	-1%	-2%
Cc1ccc(S(=O)(=O)Nc2ccc3c(c2)c2c(n3S(=O)(=O)c3ccc(C)cc3)CCCC2=O)cc1	5.8µM*	-29%	25	8.2µM*	-15%	-5%
CCN1CCN(c2cc(N3CCN(C(=O)c4ccco4)CC3)c3c4c(onc24)-c2ccccc2C3=O)CC1	7.3µM*	x	-52*	9.2µM*	u	u
Cn1nc(C(=O)NCC(c2cccs2)N2CCOCC2)c2ccccc2c1=O (stereo not given)	26µM*	-6%	37	16µM*	-10%	-8%
Cc1nc2c(OCCOc3ccccc3)cccn2c1N(C)C(=O)CCC1CCCC1	u	-24%	146	u	-12%	-20%
Cc1ccc(S(=O)(=O)N2C[C@@H]3[C@H]4CC[C@H](C4)[C@@H]3[C@@H](C)[C@H]2c2ccn(Cc3ccccc3)c2)cc1	29µM*	u	u	-75%	-14%	u
COC(=O)c1cc2n(n1)CCN(C(=O)c1cccc3c1OCC3)C2	x	18%	x	x	x	x
SMILES	TDP1 cell CPT	12-LOX inh	IL-1B inflam inh	DT40 TDP1 no CPT	HT1080 IDH1KD tx	HT1080NT lethal
COC(=O)c1cccc(S(=O)(=O)N2CCC(NC(=O)Nc3cccc(F)c3)CC2)c1	-18%	0%	8	u	0%	1%
O=c1c2ccccc2nc2c3ccccc3c(NCCO)nn12	13µM*	-7%	0	u	13%	29%
COc1cc2nc(NCCCN3CCN(C)CC3)n3nc(-c4ccccc4)nc3c2cc1OC	u	0%	-110*	u	u	16µM*
CC(C)(c1ccccc1)c1ccc(OCCCNCCO)cc1	u	-61%	u	21µM*	18µM*	u
CCOc1ccc(CN(C)C(=O)Cn2cnc3c(cnn3C)c2=O)cc1	x	46%	x	x	x	x
COc1ccc(CN(C)Cc2nc3scc(-c4ccccc4)c3c(=O)[nH]2)cc1OC	13µM*	6%	12	6.5µM*	7%	-1%
CCCCCc1c(-c2cccc(F)c2)ncn1CCc1ccccc1OC	23µM*	-71%	0	18µM*	u	u
CC(Cc1ccccc1)NC(=O)/C=C/c1ccc([N+](=O)[O-])cc1 (stereo not given)	26µM*	8%	-23	18µM*	0%	0%
C=CCn1c(=O)[nH]c2cc(C(=O)N3CCN(c4cc(C)ccc4C)CC3)ccc2c1=O	u	0%	18	u	-16%	-28%
COc1ccc(N/N=C(\C=N\O)C(=O)c2ccc(OC)cc2)cc1	2.6µM*	u	17	2.9µM*	u	u
COc1ccc(CNC(=O)[C@H]2O[C@H](CCN3CCC(CO)CC3)CC[C@@H]2O)cc1	x	8%[176 µM]	x	x	x	x
CCOC(=O)c1cc(S(=O)(=O)N2CCN(c3cccc(C)c3)C(C)C2)[nH]n1 (stereo not given)	16µM*	0%	x	23µM*	x	x
Cn1c(=O)c(=O)n(C)c2cc(NC(=O)c3cccc(F)c3)c(Cl)cc21	6%	u	x	-22%	x	x
